# CHOP inhibitor – blocks CHOP induction under ER stress; CHO-K1 CHOP-promoter luciferase, tunicamycin-induced, 15-18 h; inhibition, % at 10 µM; 220,000 compounds, 3.8% hits; AID 2732;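 active means compounds that reduced the stress-induced luciferase reporter signal by more than about 70% of percent inhibition, limit read from the data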;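 further: 0% = tunicamycin plus vehicle and 100% = wells without tunicamycin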
# S1P4 antagonist – antagonists of human S1P4 receptor; 220,000 compounds, 0.26% hits; S1P4-expressing cells, antagonist mode, reporter read-out; O95977; inhibition, % at 4.98 µM; in the data active means inhibition above about 29%;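 further: 0% = wells stimulated with agonist and 100% = vehicle wells without agonist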
# Target sequence (O95977 whole entry, looked up): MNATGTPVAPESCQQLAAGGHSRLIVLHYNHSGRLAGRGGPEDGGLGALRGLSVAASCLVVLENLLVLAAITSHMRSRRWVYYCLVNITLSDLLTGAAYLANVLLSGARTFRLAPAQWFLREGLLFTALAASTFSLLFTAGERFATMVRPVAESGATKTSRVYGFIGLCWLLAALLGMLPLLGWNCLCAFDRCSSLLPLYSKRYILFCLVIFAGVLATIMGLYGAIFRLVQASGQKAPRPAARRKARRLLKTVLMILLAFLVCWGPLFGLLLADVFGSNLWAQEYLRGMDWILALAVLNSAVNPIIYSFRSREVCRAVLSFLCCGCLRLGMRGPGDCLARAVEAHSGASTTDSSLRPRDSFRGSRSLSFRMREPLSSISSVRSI
# Hsp70 activator – Hsp70 transcriptional activation, primary screen; HeLa Hsp70 promoter luciferase reporter, luminescence; scaled: vehicle 0, proteasome-inhibitor control 100%; activation, % at 10 µM; 200,000 compounds, 0.04% hits; AID 1203;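 active means activation above the mean across all tested compounds plus 3 SD, cutoff set per campaign, cut at about 5.5% in these data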;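 further: 100% = MG132 at 30 µM as the positive control and 0% = DMSO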
# S1P4 ag – human S1P4 receptor agonism | O95977 | S1P4-expressing cell line, agonist reporter assay | activation, % at 4.98 µM | 220,000 compounds, 0.35% hits; in the data active means activation above about 11%;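 further: 0% = DMSO vehicle and 100% = reference agonist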
# * = called active by the depositor; / = not tested or not shown. Sampled rows, rich in hits. Any-hit rate of the full collection: about 4.2%.
SMILES,CHOP inhibitor,S1P4 antagonist,Hsp70 activator,S1P4 ag
Cc1cc(Cl)c(OCCCSc2nc(C)cc(=O)[nH]2)c(Br)c1,86*,0,0,2
CCc1ccc(C(=O)NCC2COc3ccccc3O2)o1 (stereo unspecified),0,-15,0,0
COc1ccc(NC(=O)C2CCN(c3nc(C)cc(C)n3)CC2)cc1,12,2,0,0
CCOc1ccc(NC(=O)CCCOc2cc(=O)n(C)c3ccccc23)cc1,74*,-10,0,0
CC(C)C[C@H](NC(=O)c1nc[nH]c1C(=O)NCc1ccccc1)C(=O)OC(C)(C)C,22,11,0,1
Cc1ccccc1NC(=O)c1cccc2nc3ccccc3nc12,16,-16,0,0
Oc1ccc(C=NCC2COc3ccccc3O2)cc1 (stereo unspecified),26,3,0,2
CCCN(CC(=O)Nc1cccc(Br)c1)CC(=O)Nc1ccc(F)c(F)c1F,79*,-9,0,1
COc1ccc2c(c1)C(=NNC(=O)c1ccccn1)c1cc(OC)ccc1-2,38,-12,0,-1
Cn1c(=O)c(C(=O)Nc2ccccn2)c(O)c2ccccc21,72*,-1,0,2
C=C(C)CSc1nc(C)c(Cc2ccccc2)c(=O)[nH]1,76*,-10,0,-1
Cc1nn(-c2ccccc2)c(N)c1Sc1ccc([N+](=O)[O-])cc1,26,-6,0,0
O=C(COc1ccc(S(=O)(=O)N2CCCCC2)cc1)NCc1ccncc1,5,-12,0,2
CCOC(=O)c1ccc(NC(=O)Nc2ccc(OC)c(OC)c2)cc1,12,-23,0,2
Cc1ccc(NC(=O)/C(C#N)=C(\N)C(Cl)(Cl)Cl)nc1,101*,1,0,2
CC(C)Oc1ccccc1OCCCOc1cccc2cccnc12,-1,-11,0,0
COc1ccc(NC(=O)COC(=O)c2cccc(S(=O)(=O)N(C)C)c2)cc1,12,13,0,0
COC(=O)c1c(NC(NC(=O)C(C)(C)C)C(Cl)(Cl)Cl)sc2c1CCC2 (stereo unspecified),78*,1,0,-1
CC(C)(C)NC(=O)NC(=O)CSc1cccc(C(F)(F)F)c1,90*,-1,0,1
CCOc1ccc(CCNC(=O)C2CCN(c3nn4c(=O)cc(C)nc4s3)CC2)cc1OCC,-2,-11,0,2
CCOc1ccccc1NC(=O)Cn1nnc(C(=O)Nc2ccccc2Cl)c1N,73*,-11,0,2
COc1cccc(C2CC(c3c(Cl)cccc3Cl)n3nc(N)nc3N2)c1 (stereo unspecified),-31,-1,0,-1
COc1nc(Nc2ccc([N+](=O)[O-])cc2)nc(NC2CCCCC2)n1,82*,1,0,1
Cc1ccc(C)c(N2CCN(C(=O)c3csc4ccccc34)CC2)c1,80*,1,0,1
CS(=O)(=O)c1ccc(C(=O)NCc2ccccc2F)cc1,-7,5,0,-1
SMILES,CHOP inhibitor,S1P4 antagonist,Hsp70 activator,S1P4 ag
O=C(Cn1c(C2CC2)nc2ccccc2c1=O)Nc1ccc(Br)cc1,84*,6,0,2
CCC1CCc2c(sc(N)c2C(N)=O)C1 (stereo unspecified),25,-13,-1,0
COc1ccccc1N1CCN(C(=O)c2ccc(C(C)(C)C)cc2)CC1,96*,4,0,0
O=C1O/C(=C/c2ccccc2)N=C1c1ccccc1,87*,-18,0,-1
CC(/C=C1\N=C(SCc2ccccc2Cl)SC1=O)=C\c1ccccc1,76*,-24,0,0
Cc1ccc(S(=O)(=O)N(CC(=O)Nc2ccc(Cl)c([N+](=O)[O-])c2)C2CCCCC2)cc1,73*,-4,0,-1
c1ccc(-c2cc(-c3ccncc3)nc3ccc4ccccc4c23)cc1,89*,4,-1,-1
N#CC(C#N)=C(Nc1ccc(F)cc1)SCc1cccc(F)c1,85*,-2,0,-2
C=CCn1c(CSCc2ccc(C)cc2)nnc1SCC(=O)NCc1ccccc1,21,0,0,-2
CCCCNS(=O)(=O)c1ccc(OC)c2ncccc12,-12,-7,0,0
O=C(Nc1ccc(-c2nc3ccccc3[nH]2)cc1)c1c(F)c(F)c(F)c(F)c1F,-19,15,0,-1
CC(C)c1ccc(/C=C(\c2nc3ccccc3[nH]2)S(=O)(=O)c2ccccc2)cc1,33,24,0,-1
O=C(/C=C/c1ccccc1)NC(NC(=S)Nc1ccc(C(=O)O)cc1)C(Cl)(Cl)Cl (stereo unspecified),43,-2,0,-2
Cc1ccc(Cn2ccc(NC(=O)c3cc(-c4ccc(Cl)cc4)on3)n2)cc1,14,-10,0,-2
Cc1cc(Cl)c(O)c(-n2nc3ccccc3n2)c1,-19,9,/,1
Cc1c(Cl)cccc1NC(=S)N=Nc1c(O)n(CN2CCOCC2)c2ccccc12,87*,-6,0,-1

# Screens: PubChem, several laboratories
